This note sets out measurements from PubChem BioAssay AID1212 (NMMLSC, 2008).

Molecules are shown by their SMILES. A number with no mark means an inactive call. Active and inactive are the calls of the source.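 How the source made its calls: active means blocks over 60% of fluorescent estradiol binding at 10 µM; inactive means the rest.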

The test addresses G-protein coupled estrogen receptor 1 (Homo sapiens) (UniProt Q99527). Nature of the test: displacement of E2-Alexa633 from GPER – cell-based, Cos7 GPR30-GFP, flow cytometry, 10 µM, primary screen (AID 1212). The following applies: fluorescent estrogen competition, at 10 µM; active compounds read high. In general terms: A flow cytometer gives signals particle by particle.
Take `O=c1oc2cc(O)ccc2c2c1CCC2`: the outcome was inactive. The same measure, in the same setting: to `CCCOc1cc(OCCC)c2c3c(c(=O)oc2c1)CCCC3` belongs “inactive”; to `CCCc1c(C(=O)OCC)[nH]c2c1C(=O)CC(c1ccccc1)C2` (stereo not drawn), “inactive”. As to `CC1(C)Cc2[nH]c(=O)c(C(=O)O)cc2CO1`, the compound was classed as inactive. For the compound `CC(C)C1CC(CCNCc2ccc3c(c2)OCO3)(c2ccccc2)CCO1` (stereo not drawn), the compound was classed as inactive. As to `COc1ccc(-n2cc3c(c(C#N)c2=N)CC(C)(C)CC3=O)cc1`, the result was inactive. The same measure, in the same setting: to `CCOC(=O)COc1cc2oc(=O)c3c(c2cc1CC)CCCC3` belongs “inactive”. Regarding `CC(=O)Oc1ccc(C2Nc3c(C(=O)O)ccc([N+](=O)[O-])c3C3C=CCC32)cc1` (stereo not drawn), the inhibition (usually how much of the control response was suppressed) was 99% (active). Regarding `CC(=O)Oc1ccc2c(c1)CCC1C2C(O)CC2(C)C(=O)CCC12` (stereo not drawn), the result was inactive. As to `Cc1nn(-c2ccccc2)c2sc(C#N)c(N)c12`, the inhibition is 58%.

Turning to `CCOc1ccc(NS(=O)(=O)c2ccc3c(c2)[C@H]2C=CC[C@H]2[C@@H](c2ccc(C(=O)O)cc2)N3)cc1`, the inhibition was 100% (active). In the case of `CCCCc1cc(=O)oc2c(C)c(O)ccc12`, the compound was called inactive. On the same count and under the same terms, to `CC1(C)CC(=O)C=C(NC2CC(C)(C)NC(C)(C)C2)C1` belongs “inactive”; to `CC(C)COc1ccc2c(c1)c1c3n2CCNC3CCC1` (stereo not drawn), “inactive”. With `O=C(O)c1ccc2c(c1)C1C=CCC1C(c1cccc([N+](=O)[O-])c1)N2` (stereo not drawn), the inhibition is 57%. For the compound `CCCCCCc1cc2c3c(c(=O)oc2cc1OCC(=O)OC)CCC3`, the compound was classed as inactive. For `COc1cc2c(cc1OC)C(Cc1ccc(O)cc1)N(C)CC2` (stereo not drawn), the inhibition is 1%.

For `CC1(C)CC(=O)c2cn(-c3ccc(Cl)cc3)c(=N)c(C#N)c2C1`, the result was inactive. As for `O=C(O)c1ccc([N+](=O)[O-])c2c1NC(c1ccccc1)C1CC=CC21` (stereo not drawn), the inhibition was 100% (active). Same read-out and setting: to `CC(C)CN(Cc1c(O)ccc2c3c(c(=O)oc12)CCC3)CC(C)C` belongs 3%. In the case of `CC1(C)C=C(c2ccc(O)cc2)CC(C)(C)N1`, the compound was classed as inactive.

As to `O=C(O)COc1cc2oc(=O)c3c(c2cc1Cl)CCCC3`, the compound was called inactive.

For `CCC(Oc1ccc2c3c(c(=O)oc2c1C)CCC3)C(=O)OC` (stereo not drawn), the compound was called inactive. On the same count and under the same terms, to `Cc1cc(C(C)CO)cc(C(C)(C)C)c1O` (stereo not drawn) belongs “inactive”. On the same count and under the same terms, to `CCCCCCc1cc2c3c(c(=O)oc2cc1OCC(N)=O)CCC3` belongs “inactive”; to `O=c1oc2c(CN3CCCC3)c(O)ccc2c2c1CCC2`, “inactive”.

Turning to `Cc1nc2ccccc2n1-c1cc(C(C)(C)C)c(O)c(C(C)(C)C)c1`, the compound was called inactive. On the same count and under the same terms, to `CC(Nc1ccc(N2CCNCC2)cc1[N+](=O)[O-])C12CC3CC(CC(C3)C1)C2` (stereo not drawn) belongs “inactive”.
